Source: PubChem BioAssay (NCI)
This is part of a sample that, as a whole, favours compounds with a hit. Of some 79,000 tested, about 15% had one in any assay. A number with no mark means an inactive call. Active and inactive are the calls of the source. No stated cut-off is given here; in the data, active means growth inhibition above about 70%; inactive means the rest.

Columns and labels:
[1] = NCI Yeast Anticancer Drug Screen. Data for the rad50 strain (AID 155);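 further: 0% = growth of vehicle-only cultures of the same strain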; conditions: S. cerevisiae rad50 strain growth inhibition; at 50.0 µM; active compounds read high
In short: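 Compounds were tested on a yeast strain with an engineered DNA damage repair alteration; the reported value is growth inhibition normalised to vehicle treatment.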

[2] = NCI Yeast Anticancer Drug Screen. Data for the mec2-1 strain (AID 157); conditions: S. cerevisiae mec2-1 strain, at 50.0 µM, active compounds read high
In short: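 Strain: mec2-1 (DNA repair/cell cycle alteration). Compound exposure, then growth measured; inhibition expressed relative to vehicle.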

[3] = NCI Yeast Anticancer Drug Screen. Data for the sgs1 mgt1 strain (AID 161);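 further: 0% = growth of cultures given vehicle only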; conditions: S. cerevisiae sgs1 mgt1 strain, at 50.0 µM, active compounds read high
In short: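 Mutant yeast exposed to compound; growth scored against vehicle-only wells.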

[4] = NCI Yeast Anticancer Drug Screen. Data for the cln2 rad14 strain (AID 165);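 further: 0% = growth equal to vehicle treated cultures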; conditions: S. cerevisiae cln2 rad14 strain, at 50.0 µM, active compounds read high
In short: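 Compounds are applied to the cln2 rad14 yeast strain, and growth is then compared with that of vehicle-treated cultures to give inhibition.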

[5] = NCI Yeast Anticancer Drug Screen. Data for the bub3 strain (AID 167); conditions: S. cerevisiae bub3 mutant strain, at 50.0 µM, active compounds read high
In short: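 Growth of a checkpoint-deficient yeast mutant is measured after compound exposure. Values represent inhibition relative to vehicle.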

[6] = NCI Yeast Anticancer Drug Screen. Data for the mlh1 rad18 strain (AID 175); conditions: S. cerevisiae mlh1 rad18 strain growth inhibition; at 50.0 µM; active compounds read high
In short: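 Read-out is yeast growth inhibition, calculated against vehicle-only controls. The compound was applied to a strain engineered with DNA damage repair alterations.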

SMILES | growth inhibition [1] [%] | growth inhibition [2] [%] | growth inhibition [3] | growth inhibition [4] [%] | growth inhibition [5] | growth inhibition [6] [%]
CCCCOC(=O)NC(=O)c1cn(CCCOC(=O)CCCCCCCCC(=O)OCCCn2cc(C(=O)NC(=O)OCCCC)c(=O)[nH]c2=O)c(=O)[nH]c1=O | -23.2 | -28.2 | -32.8% | 5.05 | -5.85% | -35.9
CN(C(=O)C12C3C4C1C1C2C3C41C(=O)N(C)C(C)(C)C)C(C)(C)C (stereo unspecified) | 13.9 | 11.5 | -7.4% | 9.45 | 23.4% | -2.4
Cc1cccc(-c2nnc(-c3cccc4ccccc34)o2)c1 | 8.8 | -28.8 | 43.8% | 14.3 | 26.5% | 13.4
CN(C)CC(O)c1ccc(Cl)c2ccccc12 (stereo unspecified) | 3.95 | -20.9 | -31.9% | -30.1 | -8.7% | 1.75
O=C1C2Cc3ccccc3CN2C(=O)N1CN1CCN(CN2C(=O)C3Cc4ccccc4CN3C2=O)CC1 (stereo unspecified) | -13.1 | -0.05 | -16.6% | -10.9 | -28.6% | -5.8
O=C1CN(c2ccccc2)C(=O)CN1CCN1CC(=O)N(c2ccccc2)CC1=O | -34 | 14.8 | -4.5% | -2.3 | -31.5% | -8.6
CC(=C(C#N)C#N)c1ccccc1 | 11 | 2.5 | 13.1% | 6.45 | 2.8% | 5.45
CC[n+]1c([S-])nn(C)c1-c1cnccn1 | -2.8 | -4.9 | -9.05% | -13.9 | 24% | -12.5
O=[N+]([O-])c1ccc(C=NCCO)cc1 | 8.75 | 8.55 | 3.7% | -1 | 9.2% | -5.4
COc1ccc(C(=N)c2ccccc2C)cc1 | 8 | -8.65 | 6.05% | 1.65 | 8.5% | -8.4
O=CNc1ccc(S(=O)(=O)c2ccc(NC=O)cc2)cc1 | 4.05 | -35.7 | 4.75% | 26.6 | 9.9% | -18.1
CN(C)C=Nc1cccc2c1NSN2 | 5.5 | -6.4 | -1.35% | 29.1 | 13.4% | 33.1
CCOC(=O)CCCC(=O)N(CC(=O)OCC)Cc1ccccc1 | 2.6 | 12.1 | 13.2% | -4.9 | 5% | -5.85
O=C(OCC(Br)C(Br)c1ccccc1)c1ccccc1 (stereo unspecified) | -13.3 | -12.6 | -2% | -1.4 | 73.6% (active) | -27.6
O=C(NC1(C(=O)Oc2ccc([N+](=O)[O-])cc2)CCCC1)OCc1ccccc1 | 7.25 | 20.2 | 26.1% | 8.85 | -1.7% | 28.9
CSc1nc(C)c(Br)c(=O)n1C1OC(COC(C)=O)C(OC(C)=O)C(OC(C)=O)C1OC(C)=O (stereo unspecified) | -1.2 | -7.5 | -13.1% | 22.2 | -19.9% | 1.35
CCN(CC)CCOC(=O)c1ccc(N=NC2Sc3nc4ccccc4n3C2=O)cc1 (stereo unspecified) | 27.9 | 20.2 | 15.9% | 14.4 | 6.8% | 27.8
O=C(O)c1cccc([N+](=O)[O-])c1Nc1cccc(C(F)(F)F)c1 | 21.4 | 32.5 | 32.5% | 29.3 | 27.1% | 0.25
O=[N+]([O-])c1cc([N+](=O)[O-])c(/C=C/c2ccccc2Cl)cc1/C=C/c1ccccc1Cl | -10.2 | 13.4 | 15.8% | -19.6 | 0.05% | 0.5
O=C1NC(=O)C(c2ccc(O)cc2)N1 (stereo unspecified) | -21.1 | -14.8 | -4.6% | -30.9 | 0.2% | -10.2
NC(Cc1cccc2ccccc12)C(=O)O (stereo unspecified) | 14.3 | -1.2 | 10.4% | -48.1 | -7.3% | 5.5

SMILES | growth inhibition [1] [%] | growth inhibition [2] [%] | growth inhibition [3] | growth inhibition [4] [%] | growth inhibition [5] | growth inhibition [6] [%]
CCOc1c(N=Nc2ccccc2)c(C)nn1C(N)=S | -55.9 | -24.6 | 9.95% | -40.9 | 0.4% | 3.4
O=C(CCc1ccccc1)NC(=S)Nc1cc(C(F)(F)F)ccc1Cl | 13.2 | 14.2 | 33.5% | -41.8 | -8% | 34.9
CCc1ccc([OH2+])c(C(=O)[O-])c1.CCc1ccc([OH2+])c(C(=O)[O-])c1.CCc1ccc([OH2+])c(C(=O)[O-])c1.CCc1ccc([OH2+])c(C(=O)[O-])c1.[Cu+2].[Cu+2] | 18.9 | 2.5 | 21.6% | 29.3 | 8.75% | 20.9
Nc1c(S(=O)(=O)O)cc(Nc2cccc(S(=O)(=O)/C=C/S(=O)(=O)O)c2)c2c1C(=O)c1ccccc1C2=O | 8.4 | -28.9 | -1.2% | -2.45 | 0.85% | -14.2
COc1cccc2sc(-n3c(C)nc4ccccc4c3=O)nc12 | 33.5 | 12.5 | 54.8% | 17.9 | 51.9% | 40.5
CC(c1ccccc1)N1COc2cc3c(cc2C1)OCN(C(C)c1ccccc1)C3 (stereo unspecified) | -21.2 | -2.95 | -29.8% | -11.8 | -6.8% | -17.4
CC(C)CC(N)C(=O)NC(Cc1c[nH]c2ccccc12)C(N)=O (stereo unspecified) | -8.85 | 3.35 | 18.1% | -2.4 | 22.4% | 10.5
C/C(=N\O)c1cccc[n+]1Cc1ccccc1 | 12.2 | 12.7 | -15.8% | -21.6 | 17.8% | -3.6
CCSc1nc(N)c2c(-c3ccc(OC)c(OC)c3)c3c(nc2n1)CCCC3 | -32.6 | -17.2 | -39.5% | -3.35 | -15.8% | -25.4
c1ccc(C2=Nc3ccccc3C(c3ccccc3)=Nc3ccccc32)cc1 | 1.05 | 3.7 | -8.95% | -18.5 | -1.8% | 2.05
C=CC1C(OC2OC(CO)C(O)C(O)C2O)OC=C(C(=O)OC)C1CC1CC(=O)CC(CCc2ccc(O)cc2)O1 (stereo unspecified) | 1.8 | -10.1 | -4.9% | 1.45 | -13.9% | -76.2
CC(=O)NNc1nc(C)c(C(/C=C/c2ccc(Cl)cc2)=N\NS(=O)(=O)c2ccc(C)cc2)s1 | 26.1 | 2.9 | 19.6% | 23.2 | 23.6% | 9.45
CCC12CCCN(Cc3ccccc3)C1c1c([nH]c3ccccc13)C(C(=O)OC)C2 (stereo unspecified) | 11.8 | -2.25 | 17.6% | 13.7 | -0.25% | 2.3
COC(=O)c1ccc(Cn2ccc(=O)n(Cc3ccc(C(=O)OC)cc3)c2=O)cc1 | 63.2 | 23.8 | 74.6% (active) | 30.6 | 31.3% | 43.1
CC(C)(C)NO | 7.3 | -0.85 | 7.65% | 3.4 | 13.6% | -3.8
CCOC(=O)C1C(C)C2(C#N)C(=N)OC1(C)C2(C#N)C#N (stereo unspecified) | 21.5 | 19.1 | -6.6% | 1.5 | -22.4% | -12.9
Cc1cc(C)c(Cc2c(C)cc(C)cc2C)c(C)c1 | 14.8 | -25.6 | 7.25% | -2.85 | 23.9% | 13.9
CCSc1nc(C)cc(=O)[nH]1 | 28 | -1.35 | 9.6% | 6.15 | 13.2% | 27.9
COC(=O)c1ccc(-n2c(C)nc(=O)c(-c3ccccc3)c2C)cc1 | -6.85 | -33.4 | 12.4% | 11.9 | 0.95% | 7.65
O=C(O)C(O)c1cccc([N+](=O)[O-])c1 (stereo unspecified) | 11.1 | 11.7 | -8.8% | -7.05 | -32.2% | -12.9
